Hit rate of the full screen: of about 48,000 compounds, about 13,000 (27%) showed an effect of 50% or more. Some of the results follow.

This test relates to Wolbachia pipientis. Description: Anti-Wolbachia Cell-Based Screen. The test is classed as functional. Details: scale not given: in the data most compounds retested in dose-response had high values. To be noted: 5 µM.
Take `COCCO[C@H]1CCN(C(=O)c2cnoc2C)[C@H]1Cc1cnn(C)c1`: the “Percent Effect” value was -37.67%. As to `CC(C)NC(=O)[C@@H]1CC[C@@H]2[C@@H](CCN2Cc2ccc3ccccc3n2)O1.O=C(O)C(F)(F)F`, the “Percent Effect” value is -12.2%. As to `Cc1cc(C)nc(N2CCN(Cc3nccn3C)CC2)n1.O=CO`, the “Percent Effect” value came to 104.1%. `CC(=O)NCC(=O)N1CCc2c(CN(C)C)nn(C(C)C)c2C1`: the “Percent Effect” value is -2.95%. For the compound `CC(C)c1nc(CCN(C)C(=O)C2COc3ccccc3C2)no1` (stereo not drawn), the “Percent Effect” value is -22.02%.

As for `Cc1csc(C2CCCCN2C(=O)Cn2cncn2)n1` (stereo not drawn), the “Percent Effect” value turned out to be -6.402%. Take `CN1CCC2(Cc3ccccc3CN(C(=O)CCN)C2)C1` (stereo not drawn): the “Percent Effect” value came out at 104.1%.

Consider `Cc1cc(N2CCC(C(=O)NC3CC3)CC2)nc(-c2ccncc2)n1`, for which the “Percent Effect” value is 96.2%. With `CNc1cc2c(nn1)CCN(C(=O)c1ccoc1)C2`, the “Percent Effect” value stood at 3.239%. Take `CC1(C)CN=C(N2CCN(CC3CCOC3)CC2)S1` (stereo not drawn): the “Percent Effect” value stood at 102.4%. Turning to `Cc1nc(CCCNC(=O)c2c(F)cc(F)cc2F)n[nH]1`, the “Percent Effect” value stood at 108.5%.

Take `CC(C)c1nccn1C1CCCN(C(=O)c2cccc3[nH]ncc23)C1` (stereo not drawn): the “Percent Effect” value is recorded as -3.235%. Consider `Cc1cnn(CC(C)NCc2ccc(S(C)(=O)=O)cc2)c1` (stereo not drawn), for which the “Percent Effect” value is listed as 4.95%. As to `COCCN1CCC(NC(=O)NCC2(c3cccc(F)c3)CC2)C1` (stereo not drawn), the “Percent Effect” value was 7.702%. Next, `CNc1nc(N2C[C@H](NC(=O)CCOC)[C@@H](C3CC3)C2)nc2c1CCC2`: -18.85%; `COCC1c2c(cnn2CC2CCOCC2)CCN1Cc1ccoc1.O=C(O)C(F)(F)F.O=C(O)C(F)(F)F` (stereo not drawn): -3.551%. Consider `COCCN(CC1CC1)c1nc(CCN)nc2ccccc12`, for which the “Percent Effect” value is 101.5%. Consider `CN(CCc1cnn(C)c1)C(=O)CN1C(=O)OC[C@@H]1c1ccccc1`, for which the “Percent Effect” value worked out at -15.8%. For `Cn1ccnc1CN1CCN(c2ccc(C#N)cc2F)CC1` the value was 2.933%; for `CN1CCCn2c(nc(CNC(=O)c3nccn3C)cc2=O)C1.O=C(O)C(F)(F)F.O=C(O)C(F)(F)F`, -10.78%; for `O=C(c1cnc(-c2cccs2)s1)N1CCCN2CCCC2C1` (stereo not drawn), 13.8%.

On to `COC(=O)Cn1c(=O)nc2n1C(=O)N(c1ccccc1)C2`, for which the “Percent Effect” value was determined as -2.891%. For `Cc1nc2c(c(=O)n1C)CCN(Cc1cc3ccccc3[nH]1)CC2` the value was -25.51%; for `O=C(c1ncoc1-c1ccco1)N1CCCN(c2ncccn2)CC1`, -13.17%; for `Cc1ccc(-c2nc(CNC(C)CCO)[nH]c2-c2ccccn2)cc1` (stereo not drawn), 0.0278%. Regarding `Cc1ccc(CNC(=O)CCN2CCOC(C(F)(F)F)C2)cc1` (stereo not drawn), the “Percent Effect” value is -2.283%. With `CC(C)CCN(c1cn[nH]c1)S(=O)(=O)c1cccc(C#N)c1`, the “Percent Effect” value was -0.3515%. Next, `CN(C)C(=O)c1ccc2c(c1)N(C)C(CC(=O)NCCOCCO)CO2` (stereo not drawn): 24%; `Cn1cnc(S(=O)(=O)N2CCO[C@H]3[C@@H](OCC4CC4)CC[C@@H]32)c1`: -7.379%; `Cn1nc(C2CCNCC2)c2c(C(=O)NC3CC3)cc(C3CC3)nc21`: 128.7%.

With `COc1cccc(NC(C(N)=O)c2ccc(Br)cc2)c1` (stereo not drawn), the “Percent Effect” value stood at 1.947%.

Turning to `Cc1cc(NC(=O)NCCc2cccs2)n(C)n1`, the “Percent Effect” value was -8.078%.

`C[S+]([O-])CCCNC(=O)c1cc(Br)c2c(c1)OCCO2` (stereo not drawn): the “Percent Effect” value is listed as -5.642%. Next, `COCC(=O)Nc1nccn1Cc1ccc(Br)cc1`: 8.757%; `O=C(CCc1nc(Cl)n[nH]1)NC1CCCN(C2Cc3ccccc3C2)C1` (stereo not drawn): -44.69%; `CC(=O)N1CCC2(CC1)CN(C)C(=O)C[C@H]2C(F)(F)F.Cl`: -12.08%.

As for `CCN1CCCC(CN2CCn3nc(CNC(=O)N(C)C)cc3C2)C1` (stereo not drawn), the “Percent Effect” value is given as 11.32%. Next, `CC(=O)NCC(=O)N1CCOC2(CCCN(c3ccc(C)nn3)C2)C1` (stereo not drawn): 107.9%. Turning to `CCC(C)(C)NC(=O)c1ccc(-c2ccco2)[nH]c1=O`, the “Percent Effect” value turned out to be -18%. Turning to `CCn1cnnc1CCNc1nc(C)cc(C)c1C#N`, the “Percent Effect” value is reported as 126.1%.

Take `O=S1(=O)COCCN1Cc1ccc(Cl)c(Cl)c1`: the “Percent Effect” value is on record as 174.3%.

On to `COCCn1cc(C(=O)NC2CCS(=O)(=O)C2)c2ccccc2c1=O` (stereo not drawn), for which the “Percent Effect” value was found to be 102%.

For the compound `CN(Cc1cccnc1)C[C@H]1OC[C@@H]2CCN(c3ncccn3)C[C@@H]21`, the “Percent Effect” value is recorded as -26.32%. As for `CN(C)C(=O)c1cccc(CCNS(=O)(=O)c2ccccc2)c1`, the “Percent Effect” value is 19.97%. `c1cncc(N2CCC(c3ccncc3)CC2)c1`: the “Percent Effect” value is recorded as 81.68%. As for `C=Cn1ncc(CN2C[C@@H]3CCCN3C[C@@H]2Cc2ccccc2)c1C`, the “Percent Effect” value was -5.258%. As for `CN(C)c1ccc(CC(=O)N[C@@H]2CCNC[C@H]2O)cc1`, the “Percent Effect” value is recorded as -6.485%. For `NC(=O)CC1CCN(S(=O)(=O)N2CCCC2c2ccco2)CC1` (stereo not drawn) the value was -25.34%. In the case of `COCCNc1ccc(-c2noc([C@@H]3CCCN3)n2)cn1`, the “Percent Effect” value was 5.755%.

On to `COc1ccc2c(ccn2CCC(=O)/N=c2\[nH]nc(C3CCCO3)s2)c1` (stereo not drawn), for which the “Percent Effect” value is 126.4%.

As for `O=C1CCOCCN1Cc1ccc(Cl)c(F)c1`, the “Percent Effect” value is recorded as -26.47%. `Cc1ccccc1C(C)NC(=O)CN1CCN(Cc2cccs2)CC1` (stereo not drawn): the “Percent Effect” value is recorded as 6.89%. With `COc1ccccc1CN1C(=O)O[C@@H]2CN(c3nc(C)cnc3C)C[C@@H]21`, the “Percent Effect” value was -4.864%.
